5 molecules from PubChem BioAssay can be followed below.

Experiment [1] deals with Wnt5a (protein binding on small-molecule microarray). The experiment in a line: small molecules binding Wnt5a protein – biophysical, small-molecule microarray, 635/667 nm fluorescence, primary screen (AID 1142).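 Note: fluorescence read at 667 nm with signal to noise per printed feature.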 The following applies: 635 nm fluorescence, higher = more signal.
The nature of experiment [2]: ATP-based viability of Huh7 replicon cells – cell-based, CellTiter-Glo luminescence, basal, 48 h, cytotoxicity control for HCV replication inhibitor project, primary screen (AID 1143).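 Note: Huh7 hepatoma cells carrying a hepatitis C replication reporter with no stimulus; test concentration not given here.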 Particulars: higher = more signal, called active from +8 up or from −8 down. For orientation: Replicon systems follow genome replication, usually without infectious particles.
Experiment [3] is described as follows: Pseudomonas biofilm growth suppression – PAO1 strain, BacTiter-Glo luminescence, LB-PBS, primary screen (AID 1144). The following applies: P. aeruginosa PAO1 biofilm, 12 h, higher = more signal.
A short description of experiment [4]: basal CRE-LacZ reporter activity in PC12 – cell-based, unstimulated, primary screen (AID 1145). Particulars: no forskolin, luminescence, 4.5 h, higher = more signal, called active from +8 up or from −8 down.
Experiment [5] can be described thus: forskolin-driven CRE-LacZ activity in PC12 – cell-based, CRE-LacZ reporter, forskolin-stimulated, primary screen (AID 1146).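 Note: PC12 cells with 6xCRE LacZ reporter stimulated by forskolin 10 µM; beta-galactosidase reporter signal reflecting CREB driven transcription.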 The following applies: luminescence, 4.5 h, higher = more signal, called active from +8 up or from −8 down.
The target in experiment [6] is Streptavidin (Streptomyces avidinii) (UniProt P22629). The experiment in a line: compounds binding control protein streptavidin – biophysical, small-molecule microarray, 635/667 nm fluorescence, artefact control for SMM compound annotation, primary screen (AID 1147).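 Note: signal reflects streptavidin binding to arrayed compounds as a control protein.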 The following applies: higher = more signal.
Experiment [7] in a line: probe aInhba binding on compound microarray – biochemical, small-molecule microarray, 635/667 nm fluorescence, primary screen (AID 1148).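 Note: score merges 667nm spot fluorescence with signal-to-noise for antibody binding to printed compounds.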 The following applies: higher = more signal.
Experiment [8] has as its target Torsin-1A (Homo sapiens) (UniProt O14656). The experiment is described as follows: TOR1A wild-type binding on microarray – cell lysate, small-molecule microarray, lysate, 635/667 nm, primary screen (AID 1149). The following applies: COS7 hTOR1A-WT lysate, 635 nm fluorescence, higher = more signal.
Experiment [9] has the same target. The experiment in a line: torsin A mutant lysate binding on microarrays – cell lysate, small-molecule microarray, COS7 lysate, 635/667 nm fluorescence, primary screen (AID 1150).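 Note: score pools 667 nm emission and signal to noise measuring lysate protein binding.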 The following applies: COS7 hTOR1A mutant lysate, 635 nm fluorescence, higher = more signal.
Experiment [10] relates to Sonic hedgehog protein (Shh). The experiment is described as follows: Sonic hedgehog microarray binding compounds – biochemical, small-molecule microarray, 635/667 nm fluorescence, primary screen (AID 1151).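 Note: Shh protein binding to compounds spotted on small-molecule microarray slides; score combines spot fluorescence intensity with signal-to-noise across triplicate slides.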 The following applies: 635 nm fluorescence, higher = more signal.
Experiment [11] can be described thus: optical density shifts of acrAB sulA E. coli – strain DRC41, OD650, 48 h, E. coli filamentation inducer project, primary screen (AID 1152).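 Note: E. coli MC1000 strain DRC41 lacking acrAB efflux pump and sulA.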 Particulars: higher = more signal, called active from +8 up or from −8 down.
Experiment [12] is described as follows: probe aLefty1 binding on compound microarray – biochemical, small-molecule microarray, 635/667 nm fluorescence, primary screen (AID 1153).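 Note: score merges spot fluorescence with signal-to-noise ratio from the scanned slide images.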 The following applies: higher = more signal.
Experiment [13] is described as follows: plasmodial surface anion channel blockers, osmotic lysis – cell-based, P. falciparum Indochina, OD700, 1 h, primary screen (AID 1154). The following applies: P. falciparum Indochina infected RBC osmotic lysis, higher = more signal, called active from +8 up or from −8 down.
Experiment [14] in a line: plasmodial surface anion channel blockers, osmotic lysis – cell-based, P. falciparum Indochina, OD700, 2 h, primary screen (AID 1155).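 Note: lysis reports solute entry through the parasite surface anion channel PSAC.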 The following applies: P. falciparum Indochina infected erythrocytes, higher = more signal, called active from +8 up or from −8 down.
Experiment [15] is described as follows: changes in parasitized red cell lysis, either direction – P. falciparum Indochina, OD700, 3 h, PSAC antagonist project, primary screen (AID 1156). Particulars: P. falciparum-infected erythrocytes, osmotic lysis, higher = more signal, called active from +8 up or from −8 down.
The nature of experiment [16]: plasmodial surface anion channel blockers, osmotic lysis – cell-based, P. falciparum Indochina, OD700, 18 h, primary screen (AID 1157). The following applies: P. falciparum Indochina infected erythrocytes, osmotic lysis OD700, 18 h; higher = more signal, called active from +8 up or from −8 down.
Experiment [17] can be described thus: S6 kinase pathway phospho-S6 level changes – cell-based, A549, cytoblot, luminescence, serum-stimulated, primary screen (AID 1158).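 Note: serum-stimulated A549 lung adenocarcinoma cells; signal is phosphorylated S6 detected by cytoblot immunostaining with HRP secondary.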 Particulars: 5 h, higher = more signal.
Experiment [18] concerns the target NADPH oxidase 2 (Homo sapiens) (UniProt P04839). The experiment is described as follows: compounds shifting NOX2 Amplex Red fluorescence – cell-based, HEK293-NOX2, PMA-stimulated, NOX inhibitor project, primary screen (AID 1159). Note: test concentration not given here. The following applies: 45 min, higher = more signal, called active from +8 up or from −8 down.
Experiment [19] concerns the target NADPH oxidase 4 (Homo sapiens) (UniProt Q9NPH5). The experiment in a line: compounds shifting NOX4 Amplex Red fluorescence – cell-based, HEK293-NOX4, tetracycline-induced, NOX inhibitor project, primary screen (AID 1160). The following applies: HEK293-NOX4, Amplex Red H2O2 fluorescence, 45 min; higher = more signal, called active from +8 up or from −8 down.
Experiment [20] concerns the target NADPH oxidase 5 (Homo sapiens) (UniProt Q96PH1). The experiment in a line: compounds shifting NOX5 Amplex Red fluorescence – cell-based, HEK293-NOX5, NOX inhibitor project, primary screen (AID 1161). The following applies: HEK293-NOX5, ionomycin, 45 min, higher = more signal.

Active and inactive are the calls of the source. Unless noted, the rule behind the calls is not given here.

Sequence of Streptavidin (Streptomyces avidinii) (P22629 whole entry, looked up): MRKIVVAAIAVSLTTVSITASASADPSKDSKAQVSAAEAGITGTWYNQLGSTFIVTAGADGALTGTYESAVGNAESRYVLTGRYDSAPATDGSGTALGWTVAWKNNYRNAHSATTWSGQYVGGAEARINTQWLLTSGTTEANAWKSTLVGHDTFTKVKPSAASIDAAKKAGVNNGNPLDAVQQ
Sequence of NADPH oxidase 4 (Homo sapiens) (Q9NPH5 whole entry, looked up): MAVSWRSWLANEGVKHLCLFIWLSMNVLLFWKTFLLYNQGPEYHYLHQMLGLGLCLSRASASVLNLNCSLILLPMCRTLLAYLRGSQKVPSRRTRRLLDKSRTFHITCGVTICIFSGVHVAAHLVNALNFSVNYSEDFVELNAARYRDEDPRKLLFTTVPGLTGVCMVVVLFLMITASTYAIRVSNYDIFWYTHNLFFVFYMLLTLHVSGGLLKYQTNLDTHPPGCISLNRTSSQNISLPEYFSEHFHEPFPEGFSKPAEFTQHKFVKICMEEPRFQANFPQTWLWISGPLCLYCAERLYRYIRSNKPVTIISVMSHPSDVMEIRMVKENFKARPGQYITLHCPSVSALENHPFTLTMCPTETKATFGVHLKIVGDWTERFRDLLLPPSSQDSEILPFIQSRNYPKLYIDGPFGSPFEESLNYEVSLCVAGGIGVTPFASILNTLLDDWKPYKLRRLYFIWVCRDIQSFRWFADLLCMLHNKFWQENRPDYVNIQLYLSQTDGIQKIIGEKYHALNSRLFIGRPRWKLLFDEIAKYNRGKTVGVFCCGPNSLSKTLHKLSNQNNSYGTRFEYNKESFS
Sequence of NADPH oxidase 2 (Homo sapiens) (P04839 whole entry, looked up): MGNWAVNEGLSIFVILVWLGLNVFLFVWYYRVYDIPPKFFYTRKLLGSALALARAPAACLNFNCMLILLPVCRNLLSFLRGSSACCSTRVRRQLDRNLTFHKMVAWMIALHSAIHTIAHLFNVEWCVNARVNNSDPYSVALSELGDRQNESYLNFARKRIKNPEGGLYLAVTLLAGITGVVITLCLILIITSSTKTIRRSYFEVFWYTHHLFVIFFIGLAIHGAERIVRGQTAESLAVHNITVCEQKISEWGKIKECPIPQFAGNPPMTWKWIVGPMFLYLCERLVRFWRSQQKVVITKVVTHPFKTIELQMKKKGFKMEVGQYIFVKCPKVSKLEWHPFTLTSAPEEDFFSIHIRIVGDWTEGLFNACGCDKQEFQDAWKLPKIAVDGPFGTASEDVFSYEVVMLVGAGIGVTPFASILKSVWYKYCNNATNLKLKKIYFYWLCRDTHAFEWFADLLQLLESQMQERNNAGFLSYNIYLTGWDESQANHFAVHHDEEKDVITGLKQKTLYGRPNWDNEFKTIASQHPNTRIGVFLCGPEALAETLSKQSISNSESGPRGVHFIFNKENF
Sequence of NADPH oxidase 5 (Homo sapiens) (Q96PH1 whole entry, looked up): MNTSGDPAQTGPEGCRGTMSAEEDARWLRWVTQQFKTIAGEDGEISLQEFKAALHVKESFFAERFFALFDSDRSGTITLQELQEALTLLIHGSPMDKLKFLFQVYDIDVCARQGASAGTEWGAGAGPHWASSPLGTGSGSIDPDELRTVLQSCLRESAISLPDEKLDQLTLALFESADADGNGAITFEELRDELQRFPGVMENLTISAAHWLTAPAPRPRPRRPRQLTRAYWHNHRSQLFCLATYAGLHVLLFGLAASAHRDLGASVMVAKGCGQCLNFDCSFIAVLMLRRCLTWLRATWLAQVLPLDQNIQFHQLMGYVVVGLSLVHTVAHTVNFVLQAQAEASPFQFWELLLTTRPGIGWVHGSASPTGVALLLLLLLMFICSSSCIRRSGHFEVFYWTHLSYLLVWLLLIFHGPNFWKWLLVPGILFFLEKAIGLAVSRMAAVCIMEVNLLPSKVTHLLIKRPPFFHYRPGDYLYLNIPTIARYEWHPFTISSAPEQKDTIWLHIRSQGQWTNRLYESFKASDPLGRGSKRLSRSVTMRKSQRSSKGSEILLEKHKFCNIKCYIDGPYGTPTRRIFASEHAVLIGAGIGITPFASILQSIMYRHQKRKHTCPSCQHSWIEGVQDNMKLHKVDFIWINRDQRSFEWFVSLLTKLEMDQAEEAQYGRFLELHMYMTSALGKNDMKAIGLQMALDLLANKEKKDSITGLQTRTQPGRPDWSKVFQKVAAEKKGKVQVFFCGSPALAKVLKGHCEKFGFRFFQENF
Sequence of Torsin-1A (Homo sapiens) (O14656 whole entry, looked up): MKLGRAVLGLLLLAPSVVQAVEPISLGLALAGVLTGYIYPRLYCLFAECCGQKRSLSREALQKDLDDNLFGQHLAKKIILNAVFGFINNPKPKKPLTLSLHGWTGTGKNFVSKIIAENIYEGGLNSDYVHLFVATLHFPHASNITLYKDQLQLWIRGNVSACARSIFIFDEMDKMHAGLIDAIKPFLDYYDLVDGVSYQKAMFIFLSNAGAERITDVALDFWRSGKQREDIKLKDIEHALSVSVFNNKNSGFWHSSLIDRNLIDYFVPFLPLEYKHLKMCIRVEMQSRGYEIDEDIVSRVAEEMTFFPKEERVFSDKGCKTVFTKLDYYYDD

Turning to `Cc1ccc(S[C@]2(C(=O)NCc3ccccc3)CC(=O)N(C3Cc4ccccc4C3)[C@@H]2c2ccc(CO)cc2I)cc1`, the composite z-score was -0.265 in [1]; -0.299 in [6]; -0.157 in experiment [7]; -0.265 with Torsin-1A (Homo sapiens) [8]; -1.03 in the experiment with Torsin-1A (Homo sapiens) [9]; -0.0358 in experiment [10]. Further, in experiment [12], the composite z-score stood at 0.0049. The z-score is -2.56 (inactive) in experiment [2]; -0.394 (inactive) in experiment [3]; -0.179 (inactive) in [4]; -0.17 (inactive) in experiment [5]; 3.36 (inactive) in experiment [11]; 3.94 (inactive) in experiment [13]. Moreover, the z-score was -0.533 (inactive) in experiment [14]; -0.406 (inactive) in experiment [15]; -0.63 (inactive) in experiment [16]; 1.58 in [17]; 0.542 (inactive) in experiment [18]; -0.966 (inactive) in experiment [19]. Moreover, the z-score in experiment [20] amounted to 1.42.
For `[N-]=[N+]=Nc1ccccc1[C@H]1OC(c2ccc(OCCCO)cc2)=N[C@@]1(Cc1ccccc1)C(=O)NCc1ccccc1`, the composite z-score is 0.821 in [1]; 0.501 in [6]; 0.0301 in experiment [7]; 0.104 in the experiment with Torsin-1A (Homo sapiens) [8]; 0.383 in the experiment with Torsin-1A (Homo sapiens) [9]; -0.272 in experiment [10]. For the same molecule, the composite z-score in [12] stood at 0.512. Moreover, the z-score is -5.4 (inactive) in experiment [2]; -0.638 (inactive) in experiment [3]; -0.16 (inactive) in experiment [4]; -1.26 (inactive) in experiment [5]; 1.74 (inactive) in experiment [11]; 33.5 (active) in experiment [13]. For the same molecule, the z-score is 26.9 (active) in experiment [14]; 1.22 (inactive) in experiment [15]; 2.33 (inactive) in experiment [16]; 2.03 in [17]; -2.35 (inactive) in experiment [18]; -0.275 (inactive) in experiment [19]. For the same molecule, the z-score in [20] was -1.3.
Turning to `CC(C)(C)OC(=O)CC[C@@]1(C(=O)N2CCCCC2)N=C(c2ccc(OCCCO)cc2)O[C@@H]1c1ccccc1N=[N+]=[N-]`, the composite z-score in experiment [1] came to 0.258; in experiment [6], 2.05; in experiment [7], 0.401; in the experiment with Torsin-1A (Homo sapiens) [8] it was 0.332; in the experiment with Torsin-1A (Homo sapiens) [9], 0.827; in [10] it was 0.292. Moreover, in experiment [12], the composite z-score was 0.432. Also, the z-score was -2.66 (inactive) in experiment [2]; -0.197 (inactive) in experiment [3]; 0.227 (inactive) in experiment [4]; -1.62 (inactive) in experiment [5]; 1.71 (inactive) in experiment [11]; 30.3 (active) in [13]. In addition, the z-score in experiment [14] was 29.3 (active); in experiment [15] it was 2.26 (inactive); in [16], 8.44 (active); in experiment [17], -0.0394; in [18], -2.98 (inactive); in experiment [19], 1.03 (inactive). The z-score in [20] was -1.47.
Regarding `CCCN1C(=O)[C@@]2(Cc3ccccc3)N=C(c3ccc(OCCCO)cc3)O[C@H]2c2ccccc21`, the composite z-score in [1] was 0.421; in experiment [6] it was -0.0407; in experiment [7] it was 0.215; in the experiment with Torsin-1A (Homo sapiens) [8] it was 1.06; with Torsin-1A (Homo sapiens) [9] it was 0.884; in [10], 1.72. The molecule further came in with a composite z-score in [12] of 0.572. Also, the z-score was -5.03 (inactive) in [2]; -0.657 (inactive) in experiment [3]; 1.61 (inactive) in experiment [4]; -0.979 (inactive) in experiment [5]; 0.299 (inactive) in experiment [11]; 32.7 (active) in experiment [13]. Further, the z-score in experiment [14] is 33.7 (active); in experiment [15], 3.01 (inactive); in experiment [16], 5.2 (inactive); in experiment [17] it was -0.149; in experiment [18] it was -2.69 (inactive); in experiment [19], -0.584 (inactive). In experiment [20], the z-score was -1.79.
On to `CC(C)CNC(=O)[C@@]1(c2ccc([N+](=O)[O-])cc2)CC(=O)N(C(C)C)[C@@H]1c1ccc(CO)cc1`, for which the composite z-score in experiment [1] is -0.618; in experiment [6], -1.19; in experiment [7], -0.233; with Torsin-1A (Homo sapiens) [8], -0.486; with Torsin-1A (Homo sapiens) [9] it was -1.29; in experiment [10] it was 0.225. Moreover, in experiment [12], the composite z-score is -0.0547. In addition, the z-score in [2] is -4.3 (inactive); in experiment [3] it was -1.28 (inactive); in experiment [4], -1.06 (inactive); in [5] it was 0.107 (inactive); in [11] it was 1.27 (inactive); in [13] it was 0.224 (inactive). For the same molecule, the z-score is -0.227 (inactive) in [14]; -1.64 (inactive) in experiment [15]; -0.533 (inactive) in experiment [16]; 0.557 in experiment [17]; -0.145 (inactive) in experiment [18]; -0.423 (inactive) in [19]. For the same molecule, the z-score in experiment [20] was -1.44.
